HP1b binding inh: HTS for Inhibitors of HP1-beta Chromodomain Interactions with Methylated Histone Tails. Chromobox protein homolog 1 (Homo sapiens), P83916. AlphaScreen HP1-beta / biotin-H3K9me3 peptide binding. Potency, µM (top dose mostly 114 µM), without a hit: at the top dose activity change, negative = inhibition, hits mostly inhibitors. hit rate 0.56% among 390,000. AID 540317, 2011; also: nearly all actives have a fitted effect of over 70% in size
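HP1-beta protein (50 nM final) preincubated 30 min at room temperature with biotinylated H3(1-18)K9me3 peptide (50 nM) in PBS pH 7.4, 0.01% Tween-20, then compound added for 30 min. AlphaScreen streptavidin donor/nickel chelate acceptor beads (10 ug/mL final), 30 min dark, luminescence read.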
ALOX12 inh: Primary qHTS assay for inhibitors of human arachidonate 12S-lipoxygenase (ALOX12): Round 2 | AID 1671190, 2021 | hit rate 1.1% among 580,000 | Polyunsaturated fatty acid lipoxygenase ALOX12 (Homo sapiens), P18054 | purified 12hLO, xylenol orange hydroperoxide absorbance | Potency, µM (titrated, usually from 108 µM), for the others: at the top dose activity change, negative = inhibition, most hits filed as inhibitors; also: % is scaled to controls: 0 for no effect and ±100 for the full control effect
Target sequence (P18054 whole entry, looked up): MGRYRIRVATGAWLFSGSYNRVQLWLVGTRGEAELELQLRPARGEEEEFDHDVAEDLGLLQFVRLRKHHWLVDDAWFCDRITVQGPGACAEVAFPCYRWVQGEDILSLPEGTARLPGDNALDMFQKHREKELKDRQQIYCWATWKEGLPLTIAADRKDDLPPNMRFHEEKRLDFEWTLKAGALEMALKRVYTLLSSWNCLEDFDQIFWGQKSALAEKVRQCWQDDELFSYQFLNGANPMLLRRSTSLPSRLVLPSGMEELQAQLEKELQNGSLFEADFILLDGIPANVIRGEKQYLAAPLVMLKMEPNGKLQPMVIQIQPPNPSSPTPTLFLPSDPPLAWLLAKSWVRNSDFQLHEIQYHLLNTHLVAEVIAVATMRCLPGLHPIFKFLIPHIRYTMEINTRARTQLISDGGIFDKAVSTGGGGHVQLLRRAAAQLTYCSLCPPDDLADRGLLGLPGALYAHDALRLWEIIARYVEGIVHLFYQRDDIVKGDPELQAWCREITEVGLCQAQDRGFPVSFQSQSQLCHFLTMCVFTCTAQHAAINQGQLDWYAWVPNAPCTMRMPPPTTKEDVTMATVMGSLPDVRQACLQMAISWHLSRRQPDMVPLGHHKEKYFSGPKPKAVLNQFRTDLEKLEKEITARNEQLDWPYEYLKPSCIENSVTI
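Purified human 12hLO at 150 nM in 25 mM Hepes, 0.01% Triton X-100, pH 7.0, preincubated 15 min at room temperature with compound. Reaction started with 40 uM arachidonic acid, 30 min at room temperature. Hydroperoxide measured by Fe-xylenol orange, 573/405 nm absorbance ratio.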
G9a block: qHTS Assay for Inhibitors of Histone Lysine Methyltransferase G9a. Potency, µM (doses to about 102 µM), for inactives: at the top dose activity, negative = inhibition, actives largely listed as inhibitors. hit rate 8.8% among 350,000. G9a H3K9 monomethylation, AlphaScreen, 2 h; also: % is scaled to controls: 0 for no effect and ±100 for the full control effect; nearly all actives have a fitted effect of over 75% in size
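Quantitative HTS format: methyltransferase activity on a biotin-tagged H3K9 peptide is measured by AlphaScreen, using a rabbit anti-monomethyl-H3K9 antibody with streptavidin donor and anti-IgG acceptor beads. Final levels are 20 nM enzyme, 500 nM peptide, 20 uM SAM; 2 h RT.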
Sfp inh: qHTS Assay for Inhibitors of Bacillus subtilis Sfp phosphopantetheinyl transferase (PPTase). hit rate 3.5% among 310,000. Biochemical Sfp PPTase activity, qHTS. Potency, µM, for the others: largest response in the series, negative = inhibition, usual class: inhibitors. 4'-phosphopantetheinyl transferase ffp (Bacillus subtilis), Q9F4F7;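 also: the enzyme is Sfp with the accession as filed and its product quenches rhodamine fluorescence; 0% = enzyme reaction without inhibitor and -100% = no enzyme wells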
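Reaction rates are the 30-min fluorescence difference (ex 525, em 598 nm) in wells containing 15 nM Sfp, 5 uM rhodamine-CoA and 12.5 uM BHQ-2-YbbR at pH 7.6 with 10 mM MgCl2.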
BAZ2B block: qHTS Assay for Inhibitors of BAZ2B; Bromodomain adjacent to zinc finger domain protein 2B (Homo sapiens), Q9UIF8; AlphaScreen BAZ2B-H3K14Ac peptide displacement; Potency, µM (series often up to 114 µM), for the others: top-dose activity change, negative = inhibition, actives largely listed as inhibitors; hit rate 4.4% among 360,000; AID 504333, 2011; also: % is scaled to controls: 0 for no effect and ±100 for the full control effect; nearly all actives have a fitted effect of over 60% in size
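AlphaScreen displacement of biotin-H3(5-23)K14Ac peptide (50 nM final) from BAZ2B (50 nM final) in PBS pH 7.4, 0.01% Tween-20; complex preformed 30 min RT, then compounds (top 110 uM) 30 min RT, beads 20 min dark.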
JMJD2A Tudor: qHTS Assay for Inhibitors of JMJD2A-Tudor Domain; AlphaScreen JMJD2A-Tudor / H3K4me3 peptide binding; Potency, µM (highest dose often 114 µM), for the others: at the top dose activity change, negative = inhibition, most hits filed as inhibitors; hit rate 4.4% among 390,000; also: % is scaled to controls: 0 for no effect and ±100 for the full control effect; nearly all actives have a fitted effect of over 50% in size
An asterisk follows results filed as active; ? = inconclusive; nt = no result shown; ! = repeats disagree; [ ] = remark or other dose. Most compounds without a hit are left out; they make up all but 8.7% or so of the library. Calls follow the shape of the dose curve; as a rule, active = well fitted curve in the direction sought with a large enough effect; inconclusive = small, poorly fitted or top-dose-only effect, or another doubt; inactive = no such curve, though single readings can be large; an effect the other way counts as inactive or inconclusive. Potency is read from the fitted curve at half-maximal effect.

SMILES	HP1b binding inh	ALOX12 inh	G9a block	Sfp inh	BAZ2B block	JMJD2A Tudor
CCC(=O)NC(=S)Nc1ccc(NC(=O)c2ccc(C)c([N+](=O)[O-])c2)cc1	25.7%	-14.9%	7.94µM*	-15.4%	-3.0%	-3.2%
CCCC(C1=C(O)CC(C)(C)CC1=O)C1C(=O)CC(C)(C)CC1=O (configuration not stated)	55.4%	?	28.2µM*	-29.2%	-2.7%	-2.2%
C=CCN(C(=O)CCS(=O)(=O)c1cccc2nsnc12)c1ccccc1	2.7%	?	44.7µM*	-14.7%	-3.9%	-23.0%
O=C1C(Cl)=C(NCCN2CCCCC2)C(=O)c2ccccc21	-25.2%	nt	50.1µM*	1.1%	?	?
Cn1cc(C(=O)Nc2ccc3c(c2)C(=O)N2CCC[C@H]2C(=O)N3)c2ccccc21	nt	-0.1%	nt	nt	nt	nt
C/C(N)=C(/C#N)C(=O)CSc1nc2ccccc2c(=O)n1Cc1ccc(F)cc1	5.3%	7.9%	-44.0%	70.8µM*	?	-21.1%
CN(Cc1cccn1C)CC1CCCCC1	nt	1.1%[176 µM]	nt	nt	nt	nt
CCc1nnc(NC(=O)CSc2ccc(-c3ccc(C)cc3)nn2)s1	19.6%	-4.2%	50.1µM*	?	-28.4%	-33.8%
CN1/C(=C/C(=O)CSc2ccccc2C(=O)O)C(C)(C)c2ccccc21	1.7%	5.9%	?	89.1µM*	?	-29.8%
CCn1c(CCCOc2ccc(Cl)cc2Cl)nnc1SCC(=O)Nc1cccc(F)c1	3.0%	-10.0%	-4.0%[2.33 µM]	14.6%	-0.6%	-9.0%
CCc1nnc(NS(=O)(=O)c2ccc(N/C=C\C(=O)c3ccc(C)cc3)cc2)s1	19.0%	?	-31.5%[59 µM]	7.4%	?	?
COc1cc(/C=C2\C(=O)N(c3ccccc3)N=C2C)ccc1Oc1ccc([N+](=O)[O-])cc1[N+](=O)[O-]	?	-8.6%	?	-7.0%	44.7µM*	25.1µM*
COc1cccc(CNC(=O)[C@@H]2C[C@@H](O)CN2C2CCN(C(=O)c3ccc(OC)cc3C)CC2)c1	nt	16.6%	nt	nt	nt	nt
Cc1ccc(/C=C2\SC(=S)N(CCCC(=O)Nc3ccccc3C(=O)O)C2=O)cc1	?	?	93.7%	5.2%	-33.3%	?
Oc1ccc2ccccc2c1N=Nc1ccccc1F	?	17.6%	2.24µM*	3.9%	2.82µM*	3.55µM*
CCN(CC)S(=O)(=O)c1ccc(NC(=O)CNC2CCCCC2)cc1	?	?	25.1µM*	-22.7%	79.4µM*	5.62µM*
O=C(NC1CCCc2ccccc21)c1cc(Cl)ccn1 (configuration not stated)	3.3%	-14.5%	25.1µM*	-27.3%	2.3%	30.3%
Cc1cc(C)c(C#N)c(Cl)n1	14.8%	-6.8%	-0.6%[59 µM]	5.6%	1.3%	1.4%
CC1CCN(C(=O)c2cc(-c3ccncc3)nc3ccccc23)CC1	nt	-29.6%	nt	nt	nt	nt
CCN(CC)CCN(Cc1cc2ccc(C)c(C)c2[nH]c1=O)C(=S)NCc1ccco1	?	?	50.1µM*	56.2µM*	?	?
CS(=O)(=O)N(C1CC1)C1CCOC2(CCN(C(=O)CCC3CCCC3)CC2)C1 (configuration not stated)	nt	14.1%	nt	nt	nt	nt
CC(=O)c1ccc(OC(=O)c2ccccc2F)cc1OC(=O)c1ccccc1F	nt	1.6%	nt	nt	nt	nt
CCOC(=O)/C(=N\Nc1ccccc1Cl)N1CCN(C)CC1	-13.9%	0.6%	-4.3%	14.5%	6.3%	-22.8%
O=C(c1ccc2c3n(nc2c1)-c1ccc(Cl)cc1CO3)N1CCCCC1	21.9%	-20.9%	-21.7%[12.7 µM]	56.2µM*	-33.7%	-26.8%
CC(C)C(C)NC(=O)COC(=O)C1CCN(S(=O)(=O)c2ccc3c(c2)OCCO3)CC1 (configuration not stated)	35.9%	2.9%	50.1µM*	nt	9.0%	-2.1%
SMILES	HP1b binding inh	ALOX12 inh	G9a block	Sfp inh	BAZ2B block	JMJD2A Tudor
COc1ccc(N2CCN(c3cc(C)c4cccc(C)c4n3)CC2)cc1	?	-2.0%	12.6µM*	1.0%	?	22.4µM*
COc1cccc(CN(C)C(=O)CNC(=O)c2cccs2)c1OC	40.5%	-15.5%	-7.1%	nt	5.3%	-1.4%
COc1cc2c(cc1OC)-c1c(OC)c(OC)cc3ccnc(c13)C2=O	42.2%	-4.6%	-15.0%	-4.2%	14.1µM*	-24.6%
COc1ccc(C(=O)c2coc3ccc(O)c(CN4CCCCC4)c23)cc1	49.2%	-4.4%	25.1µM*	5.6%	-2.7%	-22.1%
CCOc1ccccc1-n1c(=S)sc2c(=O)n(-c3ccccc3)c(=S)[nH]c21	24.3%	-21.0%	16.0%[59 µM]	4.2%	-30.5%	79.4µM*
N#CC1=C(N)Oc2cc(O)c(Cl)cc2C1c1cccnc1 (configuration not stated)	1.8%	-15.4%	31.6µM*	-22.5%	-14.3%	-11.3%
COc1cccc(N2C(=O)NC(=NC3CCCCC3)C23CCN(Cc2ccsc2)CC3)c1	nt	5.6%[6.33 µM]	nt	nt	nt	nt
O=C(O)c1cccc2c1C(=O)c1cccc3snc-2c13	7.4%	-19.4%	56.2µM*	25.3%	-18.9%	-23.1%
Fc1ccc(-n2c(Cc3cccs3)n[nH]c2=S)cc1Cl	30.4%	-7.7%	1.78µM*	6.8%	-26.6%	-25.7%
Cn1cnc(C(=O)O)c1	nt	36.7%	nt	nt	nt	nt
COC(=O)C1=C(NC(=O)C2CCCCC2)CCS1	-2.8%	18.2%	1.78µM*	1.7%	?	?
O=C(Nc1ccc2nc(-c3cccs3)c(-c3cccs3)nc2c1)N1CCOCC1	19.8%	-1.0%	13.1%[59 µM]	6.8%	9.3%	5.0%
Nc1n[nH]c(=S)n1/N=C1/C(=O)Nc2ccccc21	15.8µM*	?	1µM*	11.2µM*	-24.8%	2.51µM*
O=C(CC1C(=O)N(c2ccccc2)C(=O)N1Cc1ccco1)Nc1ccccc1 (configuration not stated)	0.4%	-2.3%	?	10.2%	-37.4%	-29.9%
COC[C@H]1C[C@@H](NCc2nccn2C)[C@H](O)[C@@H]1O	nt	67.0%[176 µM]	nt	nt	nt	nt
CCCCNC(=S)Nc1ccc2nc(N3CCN(CC)CC3)cc(C)c2c1	12.2%	?	?	-12.9%	?	?
O=C(CSc1n[nH]c(-c2cccnc2)n1)Nc1ccccc1	53.0%	0.0%	12.4%[59 µM]	-4.0%	11.2%	-5.1%
O=C1c2ccccc2C(=O)N1CCCc1nc(-c2ccccn2)no1	-13.5%	0.0%	21.6%[59 µM]	-16.3%	?	79.4µM*
Cc1ccc(C)c2c1NC(C(=O)O)C1CC=CC21 (configuration not stated)	22.4µM*	nt	nt	nt	nt	20µM*
CCc1ccc(OCC(=O)NC2CCCCC2)c(Br)c1	108.1%	-2.9%	?	5.1%	-16.6%	94.8%
COc1cccc(C2/C(=C(\O)c3ccc4c(c3)OCCO4)C(=O)C(=O)N2CCCn2ccnc2)c1 (configuration not stated)	20.4%	-0.2%	?	14.8%	56.2µM*	63.1µM*
